Calpain2 inh – inhibitors of pig calpain II, primary screen, biochemical, fluorogenic peptide substrate, 1536-well; actives 0.37% (n = 220,000); purified calpain II, 30 min; inhibition, % at 16 µM;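 active means inhibition above about 50%, limit read from the data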
TNF necrop inh – inhibitors of TNF-alpha triggered necroptosis, primary screen, cell-based, Jurkat FADD-/-, single concentration | AID 463075, 2010 | activation (protection from cell death), % at 10 µM | actives 0.068% (n = 220,000) | Jurkat FADD-/- TNF necroptosis rescue, ATP luminescence, 24 h; 0 = TNF only, 100 = no-TNF cells;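 active means activation, meaning protection from cell death, of at least 50% relative to plate controls; inactive means activation below 50%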;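 further: necroptosis triggered by 40 ng/mL TNF-alpha added together with compound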
Bim-Mcl-1 – inhibitors of Bim peptide binding to Mcl-1, primary screen, biochemical, bead-based flow cytometry, multiplex | inhibition, % at 10 µM | Bim peptide-Mcl-1 binding | Induced myeloid leukemia cell differentiation protein Mcl-1 (Homo sapiens), Q07820 | actives 0.1% (n = 190,000) | AID 1009, 2008; in the data active means inhibition above about 40%;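 further: 0% = no compound tracer wells and 100% = peptide blocker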
Target sequence (Q07820 whole entry, looked up): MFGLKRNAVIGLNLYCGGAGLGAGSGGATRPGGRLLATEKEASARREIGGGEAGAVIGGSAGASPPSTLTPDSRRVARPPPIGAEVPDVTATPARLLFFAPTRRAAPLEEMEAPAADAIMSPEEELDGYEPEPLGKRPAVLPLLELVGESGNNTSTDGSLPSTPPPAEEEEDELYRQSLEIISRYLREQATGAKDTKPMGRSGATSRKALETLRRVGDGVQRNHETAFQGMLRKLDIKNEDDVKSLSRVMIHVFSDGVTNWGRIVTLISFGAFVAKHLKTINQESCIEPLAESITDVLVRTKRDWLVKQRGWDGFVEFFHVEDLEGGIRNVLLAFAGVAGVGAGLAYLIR
L929 necroptosis – inhibitors of zVAD-triggered necroptosis, primary screen, L929 cells | viability rescue, % at 10 µM | actives 0.38% (n = 220,000) | L929 zVAD necroptosis rescue, ATP luminescence, 24 h; with zVAD 60 µM;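 active means activation, scaled between plate controls, above about 75%, limit read from the data; inactive means activation under that limit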;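 further: 0% = zVAD with DMSO and 100% = DMSO alone without zVAD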
Mcl1 Noxa PPI – Mcl-1/Noxa binding inhibitors, primary screen, biochemical, TR-FRET, 1536-well | Induced myeloid leukemia cell differentiation protein Mcl-1 (Homo sapiens), Q07820 | TR-FRET Mcl-1/Noxa peptide binding, 2 h | inhibition, % at 21.7 µM | actives 1.5% (n = 220,000);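 active means compounds that cut the protein-peptide binding signal by more than 50% relative to plate controls in a single-dose test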;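 further: His-tagged Mcl-1 with rhodamine Noxa BH3 peptide and terbium anti-His antibody; 0% = Mcl-1 plus Noxa peptide wells and 100% = peptide-only wells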
Mcl1-Bid inh – Mcl-1/Bid binding inhibitors, primary screen, biochemical, TR-FRET, 1536-well. actives 0.97% (n = 220,000). TR-FRET Mcl-1/Bid-Dy647 peptide binding. Induced myeloid leukemia cell differentiation protein Mcl-1 (Homo sapiens), Q07820. inhibition, % at 21.7 µM;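 active means compounds that cut the binding signal by more than half at the single screening dose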;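 further: His-tagged Mcl-1 with europium anti-His antibody binding Bid BH3 peptide; 0% = Mcl-1 plus peptide wells and 100% = peptide-only wells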
Starred values were filed as active, the others as inactive; . = no result given. Most compounds without a hit are left out; they make up all but 2.8% or so of the library.

SMILES	Calpain2 inh	TNF necrop inh	Bim-Mcl-1	L929 necroptosis	Mcl1 Noxa PPI	Mcl1-Bid inh
CN(C)CCCN(C(=O)c1ccc2c(c1)CCCC2)c1nc2c(F)cccc2s1	0	5	-5	0	56*	-10
O=c1cc(-c2ccc(O)c(-c3c(O)cc(O)c4c(=O)cc(-c5ccc(O)cc5)oc34)c2)oc2cc(O)cc(O)c12	-6	2	0	7	112*	22
COc1ccc2[nH]c(C)cc(=O)c2c1	6	0	0	-1	13	23
O=C(C1=C[C@@H](c2csc3ccccc23)C[C@@H](OCc2ccc(CO)cc2)O1)N1CCN(Cc2ccc3c(c2)OCO3)CC1	-6	-3	0	0	-12	97*
COc1ccc(C(=O)N(Cc2ccccc2)Cc2cc3cc4c(cc3[nH]c2=O)OCCO4)cc1	-10	-7	0	0	4	95*
O=C(O)CCN1C(=O)S/C(=C\c2cccnc2)C1=O	22	2	.	0	13	91*
CCOC(=O)c1c(C)oc2c1c(C=NCCO)c(O)c1ccccc12	-165	-10	0	8	10	-65
O=C(c1ccco1)n1nc(-c2ccc(Cl)cc2)nc1NCc1ccco1	-267	0	-3	1	-7	-16
O=C(Nc1ccc(Nc2ccccc2)cc1)C(Cl)(Cl)Cl	3	6	-7	10	47	-72
CSc1ccccc1NC(=O)c1cc(-c2cccnc2)nc2ccc(Br)cc12	-124	-2	0	3	49	64*
NC(=O)c1ccc(Nc2nnc(-c3ccc(O)cc3)c3ccccc23)cc1	-76	1	-4	22	52*	13
Cc1nc(C)c(C(=O)Nc2ncc([N+](=O)[O-])s2)o1	-19	-2	0	0	69*	-22
COCCn1c(C)cc(C(=O)CSc2nc3ccccc3c(=O)[nH]2)c1C	-4	1	-2	0	61*	-46
N#CCCCN1C(=O)C(O)(CC(=O)c2ccc3c(c2)OCCO3)c2ccccc21 (centres undefined)	-55	-1	-1	-1	-13	-31
CC(=O)Nc1cc(Cl)c(N=Cc2ccc(O)cc2O)cc1Cl	-71	-3	1	2	50	-24
CCOC(=O)c1ccc(NC(=O)CN2C(=O)CNC2=O)cc1	10	0	-8	0	19	-3
CCCC1=[N+](CC(=O)c2ccc(C)cc2)CCn2cccc21	4	1	0	0	0	-14
CCc1ccc(C(=O)OCC(=O)c2c(N)n(CC(C)C)c(=O)n(C)c2=O)cc1	82*	-2	2	0	5	-21
CC(=O)Nc1ccc(S(=O)(=O)NCc2cn3c(C)csc3n2)cc1	14	-1	0	0	10	-14
COc1ccc2[nH]c(C)c(CCNC(=S)Nc3cc(C)cc(C)c3)c2c1	-15	-23	-2	.	4	-15
Cc1cc(NCc2ccco2)n2ncnc2n1	-4	0	-4	0	11	-36
COc1ccc(/C=C/C(=O)c2ccc[nH]2)c(OC)c1OC	1	14	0	52	-27	-9
O=C(NC(=S)NCc1nc2ccccc2[nH]1)c1ccccc1F	18	3	-3	12	15	-36
Oc1c(C(c2cccs2)N2CCN(c3ccccc3)CC2)ccc2cccnc12 (centres undefined)	5	-21	-6	3	85*	65*
N#Cc1ccsc1NC(=O)CSc1ncnc2ccccc12	-52	2	-1	2	68*	-8
